According to article PMC5700166:
Residue numbers refer to the chain shown, from its start.

Experiments:
Assay in all cases: protein-binding microarray (PBM); PBM: ~300 nM protein, 6 mM HEPES pH 7.8, 80 mM KCl, 0.5 mM EDTA, 0.5 mM EGTA, 6% glycerol, 35 ng/ul poly-dIdC, 1% milk, 1 h, room temperature; Ap Aiptasia and Nv Nematostella (sea anemones) / Co Capsaspora / Aq Amphimedon (sponge) / Dm Drosophila / Hu human; RHD is the Rel homology domain; high values mean tight binding
Conditions in all cases: dsDNA, one strand shown
GST-Ap-NF-kB RHD = target: T1, GST-Ap-NF-kB RHD (Exaiptasia pallida (Aiptasia), UniProt A0A913YAJ5 2-422)
T1 sequence: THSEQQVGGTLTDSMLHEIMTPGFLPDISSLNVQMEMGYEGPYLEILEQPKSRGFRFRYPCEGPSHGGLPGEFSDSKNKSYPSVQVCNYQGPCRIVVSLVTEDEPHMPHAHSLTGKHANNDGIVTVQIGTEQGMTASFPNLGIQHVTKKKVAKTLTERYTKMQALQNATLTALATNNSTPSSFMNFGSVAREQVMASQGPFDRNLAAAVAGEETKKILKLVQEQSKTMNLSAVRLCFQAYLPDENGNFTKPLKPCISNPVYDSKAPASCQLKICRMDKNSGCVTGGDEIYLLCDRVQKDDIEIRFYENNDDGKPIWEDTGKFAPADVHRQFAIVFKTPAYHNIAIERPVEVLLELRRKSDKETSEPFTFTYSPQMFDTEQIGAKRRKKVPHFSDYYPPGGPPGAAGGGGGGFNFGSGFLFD

[1] = target: T2, GST-Nv-NF-kB (Cys allele) (Nematostella vectensis, UniProt E5G601 2-411)
T2 sequence: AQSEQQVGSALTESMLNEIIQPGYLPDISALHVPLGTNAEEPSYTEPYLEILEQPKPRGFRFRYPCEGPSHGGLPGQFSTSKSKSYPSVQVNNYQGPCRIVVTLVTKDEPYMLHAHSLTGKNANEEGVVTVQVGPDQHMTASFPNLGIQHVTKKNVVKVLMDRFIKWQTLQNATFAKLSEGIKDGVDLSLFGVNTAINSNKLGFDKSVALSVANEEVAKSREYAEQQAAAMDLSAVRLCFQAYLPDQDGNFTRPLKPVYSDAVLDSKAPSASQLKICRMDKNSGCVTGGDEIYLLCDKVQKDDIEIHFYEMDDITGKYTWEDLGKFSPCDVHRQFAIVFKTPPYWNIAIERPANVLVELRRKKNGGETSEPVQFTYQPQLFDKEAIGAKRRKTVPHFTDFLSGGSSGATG

[2] = target: T3, GST-Nv-NF-kB (Ser allele) (Nematostella vectensis, UniProt A7UNT2 2-411)
T3 sequence: T2 sequence with Q21R, C66S, S207N, E215Q, V217A, E225K, A268E, D399E

GST-Co-NF-kB = target: T4, GST-Co-NF-kB (Capsaspora owczarzaki, UniProt F1ARL5 200-546)
T4 sequence: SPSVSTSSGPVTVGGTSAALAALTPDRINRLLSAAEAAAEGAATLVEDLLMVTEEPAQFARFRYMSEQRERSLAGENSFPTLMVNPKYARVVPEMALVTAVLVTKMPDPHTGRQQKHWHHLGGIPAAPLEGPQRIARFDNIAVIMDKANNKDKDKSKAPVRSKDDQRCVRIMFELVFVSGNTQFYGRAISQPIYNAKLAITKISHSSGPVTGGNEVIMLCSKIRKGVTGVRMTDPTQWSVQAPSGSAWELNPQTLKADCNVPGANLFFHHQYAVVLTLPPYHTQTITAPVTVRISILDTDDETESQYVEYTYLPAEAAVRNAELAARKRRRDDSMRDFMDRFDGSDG

GST-Dm-Relish = target: T5, GST-Dm-Relish (Drosophila melanogaster, UniProt Q94527 99-473)
T5 sequence: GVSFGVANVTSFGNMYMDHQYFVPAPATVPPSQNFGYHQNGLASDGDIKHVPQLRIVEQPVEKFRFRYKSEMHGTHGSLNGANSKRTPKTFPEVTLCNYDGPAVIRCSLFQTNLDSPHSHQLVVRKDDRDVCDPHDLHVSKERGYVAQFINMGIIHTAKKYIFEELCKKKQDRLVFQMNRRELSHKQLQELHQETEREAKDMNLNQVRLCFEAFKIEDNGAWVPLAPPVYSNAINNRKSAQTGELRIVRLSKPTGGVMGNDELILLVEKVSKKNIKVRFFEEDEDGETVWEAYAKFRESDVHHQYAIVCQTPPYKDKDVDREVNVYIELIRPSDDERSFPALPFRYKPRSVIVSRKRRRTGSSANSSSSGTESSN

GST-Aq-NF-kB = target: T6, GST-Aq-NF-kB (Amphimedon queenslandica, UniProt A9Y5G7 2-389)
T6 sequence: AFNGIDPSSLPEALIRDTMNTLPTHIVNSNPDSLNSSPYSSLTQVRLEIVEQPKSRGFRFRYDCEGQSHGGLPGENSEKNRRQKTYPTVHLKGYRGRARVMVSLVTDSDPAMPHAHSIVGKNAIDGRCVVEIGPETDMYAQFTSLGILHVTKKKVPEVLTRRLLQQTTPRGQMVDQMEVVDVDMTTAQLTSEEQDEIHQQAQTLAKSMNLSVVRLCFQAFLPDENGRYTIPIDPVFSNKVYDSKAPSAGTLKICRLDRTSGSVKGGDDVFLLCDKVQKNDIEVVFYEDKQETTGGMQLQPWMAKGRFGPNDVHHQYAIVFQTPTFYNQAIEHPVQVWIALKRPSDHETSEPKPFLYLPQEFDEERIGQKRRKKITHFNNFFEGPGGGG

GST-Hu-p50 = GST-Hu-p50 (Homo sapiens, UniProt P19838 7-356)
Chain of GST-Hu-p50 (P19838 7-356): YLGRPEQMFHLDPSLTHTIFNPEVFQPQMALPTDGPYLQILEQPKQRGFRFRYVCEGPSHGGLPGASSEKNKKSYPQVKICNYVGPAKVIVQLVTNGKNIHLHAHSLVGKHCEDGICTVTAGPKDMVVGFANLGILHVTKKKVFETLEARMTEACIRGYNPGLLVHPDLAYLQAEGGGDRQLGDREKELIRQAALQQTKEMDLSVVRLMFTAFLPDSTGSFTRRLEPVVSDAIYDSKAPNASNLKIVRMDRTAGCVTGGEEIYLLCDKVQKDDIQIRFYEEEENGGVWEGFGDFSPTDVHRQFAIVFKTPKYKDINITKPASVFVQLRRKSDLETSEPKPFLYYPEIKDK

## CCGATTAACATCAATAACCCCCCTGATGTTAATCGGGTCTTGATTCGCTTGACGCTGCTG
GST-Ap-NF-kB RHD
  binding signal: 6.33 z-score
[1]
  binding signal: 5.55 z-score
[2]
  binding signal: 5.48 z-score
GST-Co-NF-kB
  binding signal: 4.7 z-score
GST-Dm-Relish
  binding signal: 8.07 z-score
GST-Aq-NF-kB
  binding signal: 6.46 z-score
GST-Hu-p50
  binding signal: 5.76 z-score

## CCGATTAACATCAGGGGGGTGTATGATGTTAATCGGGTCTTGATTCGCTTGACGCTGCTG
GST-Ap-NF-kB RHD
  binding signal: 3.69 z-score
[1]
  binding signal: 3.97 z-score
[2]
  binding signal: 4.14 z-score
GST-Co-NF-kB
  binding signal: 4.29 z-score
GST-Dm-Relish
  binding signal: 4.17 z-score
GST-Aq-NF-kB
  binding signal: 4.24 z-score
GST-Hu-p50
  binding signal: 3.91 z-score

## CCGATTAACATCAGGGAATTCCCTGATGTTAATCGGGTCTTGATTCGCTTGACGCTGCTG
GST-Ap-NF-kB RHD
  binding signal: 12 z-score
[1]
  binding signal: 12.7 z-score
[2]
  binding signal: 11.4 z-score
GST-Co-NF-kB
  binding signal: 7.25 z-score
GST-Dm-Relish
  binding signal: 10 z-score
GST-Aq-NF-kB
  binding signal: 12.2 z-score
GST-Hu-p50
  binding signal: 7.9 z-score

## CCGATTAACATCAAGTAATCCCCTGATGTTAATCGGGTCTTGATTCGCTTGACGCTGCTG
GST-Ap-NF-kB RHD
  binding signal: 7.36 z-score
[1]
  binding signal: 7.72 z-score
[2]
  binding signal: 7.94 z-score
GST-Co-NF-kB
  binding signal: 3.88 z-score
GST-Dm-Relish
  binding signal: 7.56 z-score
GST-Aq-NF-kB
  binding signal: 6.04 z-score
GST-Hu-p50
  binding signal: 5.93 z-score

## CCGATTAACATCAGGGGGATCTATGATGTTAATCGGGTCTTGATTCGCTTGACGCTGCTG
GST-Ap-NF-kB RHD
  binding signal: 6.31 z-score
[1]
  binding signal: 5.52 z-score
[2]
  binding signal: 6.98 z-score
GST-Co-NF-kB
  binding signal: 4.28 z-score
GST-Dm-Relish
  binding signal: 5.1 z-score
GST-Aq-NF-kB
  binding signal: 4.5 z-score
GST-Hu-p50
  binding signal: 5.83 z-score

## CCGATTAACATCACAAATTACCCTGATGTTAATCGGGTCTTGATTCGCTTGACGCTGCTG
GST-Ap-NF-kB RHD
  binding signal: 3.66 z-score
[1]
  binding signal: 5.32 z-score
[2]
  binding signal: 5.44 z-score
GST-Co-NF-kB
  binding signal: 3.35 z-score
GST-Dm-Relish
  binding signal: 3.01 z-score
GST-Aq-NF-kB
  binding signal: 4.95 z-score
GST-Hu-p50
  binding signal: 4.07 z-score

## CCGATTAACATCAGGGGGTAAGATGATGTTAATCGGGTCTTGATTCGCTTGACGCTGCTG
GST-Ap-NF-kB RHD
  binding signal: 3.96 z-score
[1]
  binding signal: 3.13 z-score
[2]
  binding signal: 3.97 z-score
GST-Co-NF-kB
  binding signal: 5.47 z-score
GST-Dm-Relish
  binding signal: 1.62 z-score
GST-Aq-NF-kB
  binding signal: 3.34 z-score
GST-Hu-p50
  binding signal: 3.07 z-score

## CCGATTAACATCAGGGGAAAATATGATGTTAATCGGGTCTTGATTCGCTTGACGCTGCTG
GST-Ap-NF-kB RHD
  binding signal: 6.98 z-score
[1]
  binding signal: 8.57 z-score
[2]
  binding signal: 11.7 z-score
GST-Co-NF-kB
  binding signal: 10.2 z-score
GST-Dm-Relish
  binding signal: 4.1 z-score
GST-Aq-NF-kB
  binding signal: 6.25 z-score
GST-Hu-p50
  binding signal: 6.72 z-score

## CCGATTAACATCAGGGAAAGCCCTGATGTTAATCGGGTCTTGATTCGCTTGACGCTGCTG
GST-Ap-NF-kB RHD
  binding signal: 6.37 z-score
[1]
  binding signal: 8.76 z-score
[2]
  binding signal: 4.62 z-score
GST-Co-NF-kB
  binding signal: 1.84 z-score
GST-Dm-Relish
  binding signal: 7.96 z-score
GST-Aq-NF-kB
  binding signal: 8.88 z-score
GST-Hu-p50
  binding signal: 4.93 z-score

## CCGATTAACATCAATATTCCCCATGATGTTAATCGGGTCTTGATTCGCTTGACGCTGCTG
GST-Ap-NF-kB RHD
  binding signal: 7.4 z-score
[1]
  binding signal: 8.39 z-score
[2]
  binding signal: 8.19 z-score
GST-Co-NF-kB
  binding signal: 8.46 z-score
GST-Dm-Relish
  binding signal: 3.77 z-score
GST-Aq-NF-kB
  binding signal: 5.97 z-score
GST-Hu-p50
  binding signal: 5.88 z-score

## CCGATTAACATCAATAATCCCCCTGATGTTAATCGGGTCTTGATTCGCTTGACGCTGCTG
GST-Ap-NF-kB RHD
  binding signal: 8.84 z-score
[1]
  binding signal: 8.72 z-score
[2]
  binding signal: 9.49 z-score
GST-Co-NF-kB
  binding signal: 6.87 z-score
GST-Dm-Relish
  binding signal: 8.23 z-score
GST-Aq-NF-kB
  binding signal: 7.52 z-score
GST-Hu-p50
  binding signal: 7.52 z-score
